Reference: paper PMC5540273 (PLoS ONE, 2017)

tested on: NEK9; settings: concentration: 1 μM, replicates: in singlicate; n = 1
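Also: KINOMEscan kinase panel screen.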

Compared with `Clc1ccc(-c2nn3ncccc3c2-c2ccnc(Nc3ccc4c(c3)OCCO4)n2)cc1` [GW829116], `Fc1ccc(-c2ncn(C3CCNCC3)c2-c2ccnc(Oc3ccc(-c4ccccc4)cc3)n2)cc1` [SB-245391] is higher in “%Inh” value: 0% for the first, 7% for the second.

Going from `Cl.Cl.NCC(C(=O)Nc1cc(Br)c(-c2ccnc3[nH]ccc23)s1)c1ccccc1` (stereo not drawn) [GSK1269851] to `O=C(Nc1ccccc1F)NC1CCN(c2ccnc(Nc3ccc(F)cc3)n2)CC1` [GSK1379800], the “%Inh” value falls from 9% to 0%.

`COc1cccc(C2=C(Nc3ccc(Cl)c(C(=O)O)c3)C(=O)NC2=O)c1` [SB-390769] was tested, and the “%Inh” value was 0%.

tested on: T1, NIK; settings: concentration: 1 μM, replicates: in singlicate; n = 1
T1 construct: gene MAP3K14

First: CCCCc1nn2ncccc2c1-c1ccnc(Nc2ccc(N3CCN(C)CC3)cc2)n1 [GW684941]
Second: Clc1ccc(-c2nn3ncccc3c2-c2ccnc(Nc3ccc4c(c3)OCCO4)n2)cc1 [GW829116]
The “%Inh” value of the first is higher: 11% for the first, 10% for the second.

Going from `Cc1ccc(S(=O)(=O)Nc2ccc(Nc3nccc(Nc4cccc5[nH]ncc45)n3)cc2)cc1` [GSK581271] to `Cl.c1ccc(-c2ccc3c(Nc4ccc5[nH]ncc5c4)ccnc3c2)nc1` [GW440137], the “%Inh” value rises from 0% to 10%.

Compared with `CN(C)Cc1ccc(-c2ccc3c(Nc4ccc(Oc5ccccn5)cc4)ccnc3c2)o1` [GW567148], `Cl.c1ccc(-c2ccc3c(Nc4ccc5[nH]ccc5c4)ccnc3c2)nc1` [GW440138] is higher in “%Inh” value: 12% for the first, 24% for the second.

Compared with `Cc1cccc(Nc2nc(N[C@H]3CCNC3)ncc2C(N)=O)c1.Cl` [GSK2197149], `Cc1ccc(C)c(NC(=O)NC2CCN(c3ccnc(Nc4ccc(F)cc4)n3)C2)c1` (stereo not drawn) [GSK1379720] is higher in “%Inh” value: 20% for the first, 22% for the second.

Compared with `Cc1ccc(C(=O)N2CC[C@@H](O)C2)cc1-n1c(C)cc(OCc2ccc(F)cc2F)c(Br)c1=O`, `Cn1cc(-c2ccc3c(c2)CCN3C(=O)Cc2cccc(F)c2)c2c(N)ncnc21` [GSK2603358] is higher in “%Inh” value: 0% for the first, 23% for the second.

Going from `O=C(O)C(F)(F)F.O=C(O)C(F)(F)F.O=c1[nH]ccc2nc(N[C@@H]3CCCNC3)nc(Nc3ccc(S(=O)(=O)N4CCOCC4)cc3)c12` [GSK2177277] to `O=C(Nc1ccccc1F)NC1CCN(c2ccnc(Nc3ccc(F)cc3)n2)CC1` [GSK1379800], the “%Inh” value falls from 87% to 9%.

Going from `Cc1cccc(NC(=O)Nc2ccc(Oc3ncnc4ccn(C)c34)cc2)c1` to `COc1cccc(C(=O)Nc2cccc(Oc3ccc4nc(NC(=O)C5CC5)cn4n3)c2)c1`, the “%Inh” value falls from 5% to 0%.

First: COc1ccc(-c2coc3ccc(-c4nnc(SCc5ccc(OC)c(C(F)(F)F)c5)o4)cc23)cc1
Second: COC(=O)Nc1nc2cc(Oc3ccc(NC(=O)Nc4cc(C(F)(F)F)ccc4F)cn3)ccc2[nH]1.Cl.Cl [GW681170]
The “%Inh” value of the first is lower: 1% for the first, 26% for the second.

Going from `CC(C)c1nc(-c2cccc(NS(=O)(=O)c3c(F)cccc3F)c2F)c(-c2ccnc(Nc3ccc(N4CCOCC4)nc3)n2)s1` [GSK2008607] to `CCS(=O)(=O)c1ccc(OC)c(Nc2nccc(-c3c(-c4cccc(NC(=O)c5c(F)cccc5F)c4)nn4ncccc34)n2)c1` [GSK326180], the “%Inh” value rises from 0% to 6%.

Going from `O=C(Nc1cccc(-c2nn3ncccc3c2-c2ccnc(Nc3ccccc3)n2)c1)c1c(F)cccc1F` [GSK198271] to `COc1cc(Nc2nccc(-c3c(-c4cccc(NC(=O)c5c(F)cccc5F)c4)nn4ccccc34)n2)cc(OC)c1OC` [GSK323521], the “%Inh” value rises from 0% to 19%.

First: O=c1[nH]cc(-c2ccc(N3CCOCC3)cc2)c2sc(-c3cn[nH]c3)cc12 [GSK2276055]
Second: COc1cc2c(cc1OCCN1CCNCC1)ncc1c3ccc(C#N)cc3[nH]c21
The “%Inh” value of the first is lower: 17% for the first, 65% for the second.

Going from `Cl.Cl.NCC(NCc1ccc(-c2ccnc3[nH]ccc23)s1)c1ccccc1` (stereo not drawn) [GSK1321565] to `Cl.Cl.NCC(C(=O)Nc1cc(Br)c(-c2ccnc3[nH]ccc23)s1)c1ccccc1` (stereo not drawn) [GSK1269851], the “%Inh” value falls from 20% to 8%.

Going from `COc1cccc(-c2ccc3c(NC(=O)C4CC4)n[nH]c3n2)c1` [SB-710903] to `O=C(Nc1n[nH]c2cc(-c3ccoc3)ccc12)C1CC1` [SB-738481], the “%Inh” value rises from 0% to 9%.

First: CSc1cccc2c(-c3ccncn3)c(-c3ccc(F)cc3)nn12 [GW514786]
Second: Fc1ccc(-c2ncn(C3CCNCC3)c2-c2ccnc(Oc3ccc(-c4ccccc4)cc3)n2)cc1 [SB-245391]
The “%Inh” value of the first is lower: 14% for the first, 31% for the second.

Going from `C[C@@H](Oc1cc(-n2cnc3cc(-c4ccnc(NCCS(C)(=O)=O)c4)ccc32)sc1C(N)=O)c1ccccc1Cl` [GSK907232] to `CN(C)S(=O)(=O)c1cc(-c2ccc3nccc(-c4cccc(S(N)(=O)=O)c4)c3c2)cnc1N` [GSK1669921], the “%Inh” value rises from 0% to 3%.

Going from `Cn1cc(-c2[nH]c3cc(NC(=O)[C@H](N)C4CCCCC4)cc4c3c2C=NNC4=O)cn1` to `COc1cccc(C2=C(Nc3ccc(Cl)c(C(=O)O)c3)C(=O)NC2=O)c1` [SB-390769], the “%Inh” value rises from 3% to 21%.

First: CCn1c(-c2nonc2N)nc2c(C#CC(C)(C)O)ncc(OCCCCN)c21.O=C(O)C(F)(F)F.O=C(O)C(F)(F)F [GSK507274]
Second: CCn1c(-c2nonc2N)nc2c(C#CC(C)(C)O)nc(OC[C@H](N)c3ccccc3)cc21 [GSK943949]
The “%Inh” value of the first is lower: 68% for the first, 72% for the second.

Going from `Nc1n[nH]c2cnc(-c3ccccc3)cc12` [SB-642124] to `FC(F)(F)c1ccc(/C=C/c2cncnc2Nc2ccc3[nH]c(Cc4ccccc4)nc3c2)cc1` [GW709199], the “%Inh” value falls from 10% to 0%.

In the case of `CC(C)(C)c1ccc2nccc(Nc3cccc(O)c3)c2c1` [GW856795], the “%Inh” value was 9%.
